Results: PubChem BioAssay AID624330 (Southern Research Specialized Biocontainment Screening …, 2012)
The whole screen tested about 340,000 compounds, of which about 2,100 (0.62%) were called active.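 How the source made its calls: active means first-screen hits whose inhibition reached a set limit at any dose in the follow-up dose series; inconclusive means inhibition above the set first-screen limit but never retested; inactive means the rest.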 A selection follows. Potency and affinity values are given separately.

Biological target: Rac GTPase-activating protein 1 (Homo sapiens) (UniProt Q9H0H5)
Experiment: MgcRacGAP GTPase-activating activity inhibitors, confirmation, biochemical, ADP Hunter fluorescence, primary and confirmatory (AID 624330);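 further: fluorescence reports GDP produced by GAP-driven GTP hydrolysis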
Conditions: MgcRacGAP-stimulated Rac1 GTP hydrolysis, at 30 µM, stronger effect = higher value, GST-tagged Rac1 F28L mutant substrate

Rac GTPase-activating protein 1 (Homo sapiens), sequence (Q9H0H5 whole entry, looked up): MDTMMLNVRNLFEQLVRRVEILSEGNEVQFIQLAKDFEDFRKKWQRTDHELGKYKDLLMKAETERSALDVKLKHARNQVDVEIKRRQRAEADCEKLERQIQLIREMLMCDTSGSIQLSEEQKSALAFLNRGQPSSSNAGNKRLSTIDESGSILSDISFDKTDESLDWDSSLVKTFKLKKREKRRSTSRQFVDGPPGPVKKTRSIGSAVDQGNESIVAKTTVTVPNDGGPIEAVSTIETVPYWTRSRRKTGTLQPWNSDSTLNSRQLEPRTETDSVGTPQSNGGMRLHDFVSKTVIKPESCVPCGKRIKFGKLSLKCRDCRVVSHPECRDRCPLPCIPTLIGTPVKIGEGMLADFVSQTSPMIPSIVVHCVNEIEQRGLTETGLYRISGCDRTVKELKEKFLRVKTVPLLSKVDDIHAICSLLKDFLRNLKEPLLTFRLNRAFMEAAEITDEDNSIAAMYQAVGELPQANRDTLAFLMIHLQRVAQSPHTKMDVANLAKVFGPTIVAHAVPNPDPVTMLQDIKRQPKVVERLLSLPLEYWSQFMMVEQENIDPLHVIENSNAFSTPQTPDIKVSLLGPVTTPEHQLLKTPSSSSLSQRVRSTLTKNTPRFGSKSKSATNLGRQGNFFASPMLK

inhibition, inactive:
COc1ccc(CN(CCc2ccccc2)Cc2ccccc2)cc1OC 28.5%
O=C(O)CSc1nnc(SCc2cccc3ccccc23)s1 4.86%
CCN(CC)C(=O)CSc1nc2c(sc(=S)n2CC)c(=O)n1-c1ccccc1 2.69%
COc1ccc(N2C(=O)NC(=O)C2=O)cc1 6.21%
Cc1ccc(N2C(=O)NC3(CCCCC3)C2=O)cc1 8.08%
COC(=O)[C@@]12CCCN1[C@H](c1ccc(-c3ccc(Cl)c(Cl)c3)cc1)[C@H]1C(=O)N(C)C(=O)[C@H]12 -9.75%
CC(=O)c1ccc(N2CCN(C(C)C(=O)Nc3ccc4c(c3)OCCO4)CC2)cc1 (stereo not drawn) -0.86%
Cc1cnc(NC(=O)C(C)N2C(=O)C3CC=CCC3C2=O)s1 (stereo not drawn) 5.83%
O=C(CN1CCc2ccccc2C1)Nc1ccccc1F 8.8%
Cc1ccc(NC(=O)C(C)N2CCCC2)cc1Cl (stereo not drawn) 13.2%
Cc1cnc(NC(=O)[C@H](C)N2C(=O)C3CCCCC3C2=O)s1 (stereo partly drawn) 1.01%
CC(C(=O)Nc1ccc2c(c1)OCO2)N1CCC(N2CCCCC2)CC1 (stereo not drawn) 26%
CN1CCN(CCC(=O)Nc2ccc(F)c(F)c2)CC1 2.01%
O=C(CN1CCc2ccccc2C1)Nc1ccccc1Cl 9.11%
Cc1cccc(-c2nc(C#N)c(N3CCC(C)CC3)o2)c1 -3.59%
COc1ccccc1/C=N/NC(=O)CC(=O)Nc1ccc(Cl)c(Cl)c1 3.66%
Cc1ccc(S(=O)(=O)NCCC(=O)N2CCN(Cc3ccccc3)CC2)cc1 -1.47%
Cc1ccc(C(=O)OCC(=O)NCc2cccs2)c(C)c1 6.37%
Cc1ccc(Oc2ccccc2NC(=O)CSCC(=O)Nc2cc(C)on2)cc1 3.22%
COc1ccc(S(=O)(=O)N2CCN(C(C)C(=O)Nc3ccc(C(C)C)cc3)CC2)cc1 (stereo not drawn) 5.24%
CN1CCN(CC(=O)Nc2ccccc2C(F)(F)F)CC1 28.9%
COc1ccc(NC(=O)NN2CCN(C)CC2)cc1 2.87%
CN1CCN(CCNC(=O)Nc2ccccc2C(F)(F)F)CC1 -0.21%
CC1Cc2ccccc2N1C(=O)CSc1nc2ccccc2s1 (stereo not drawn) 11.8%
CC(C)=NNC(=O)CN1C(=O)NC2NC(=O)NC21 (stereo not drawn) 6.56%
CC1(C)C2CCC(CN)C1C2 (stereo not drawn) 5.66%
Cc1nnc2sc(SCC(=O)Nc3cccc(Cl)c3)nn2c1=O 5.95%
COCC(C)n1c(C)cc(C(=O)CSc2nnnn2-c2ccc(O)cc2)c1C (stereo not drawn) 6.49%
Cc1cc(/C=C2\NC(=S)N(C)C2=O)ccc1N1CCCC1 22.4%
COc1cc(/C=C2\NC(=S)N(C)C2=O)ccc1OCc1ccccc1F -3.41%
O=C(NN=Cc1ccccc1C(=O)O)c1ccc(NS(=O)(=O)c2cccs2)cc1 5.61%
O=C(Cn1ccccc1=O)Nc1ccc(Cl)c(S(=O)(=O)N2CCCCC2)c1 1.69%
c1ccc(-c2csc(-c3cccnc3)n2)cc1 9.56%
Fc1ccc(-c2csc(-c3cccnc3)n2)cc1F 7.05%
NC(=O)c1cc(-c2csc(-c3cccnc3)n2)ccc1O 18.7%
Fc1ccccc1-c1csc(-c2cccnc2)n1 -4.78%
COc1ccc(NC(=O)Nc2cccc3c2O[C@H](CN(C)S(=O)(=O)c2c(C)noc2C)[C@@H](C)CN([C@H](C)CO)C3=O)cc1 6.8%
Fc1ccc(-n2cnnn2)c(F)c1 3.22%
CCCOc1ccc(C(=O)Nc2ccc(N3CCN(C(=O)c4ccco4)CC3)cc2)cc1 3.27%
CCC(C)[C@H](NC(=O)[C@@H]1Cc2ccccc2CN1)C(=O)Nc1ccc2c(c1)OCO2 (stereo partly drawn) -13.9%
COc1cccc(/C=C/C(=O)OCC(=O)Nc2cc(S(=O)(=O)N3CCOCC3)ccc2C)c1 2.2%
COc1cccc(/C=C/C(=O)OCC(=O)Nc2ccc(S(=O)(=O)N3CCCC3)cc2)c1 1.91%
COc1cc(/C=C/C(=O)OCC(=O)Nc2cc(S(=O)(=O)N3CCCC3)ccc2Cl)cc(OC)c1OC -3.8%
CCN(CC)c1ccc(S(=O)(=O)N2CCOCC2)cc1NC(=O)COC(=O)/C=C/c1ccc(C)o1 2.13%
COc1cccc(NC(=O)CN(C)C(C)C(=O)Nc2ccc(S(=O)(=O)N3CCCC3)cc2)c1 (stereo not drawn) -2.38%
CCN(CC)c1ccc(S(=O)(=O)N2CCOCC2)cc1NC(=O)COC(=O)/C=C/c1ccccc1 -3.02%
CCN(CC(=O)Nc1cccc(S(=O)(=O)N2CCCC2)c1)CC(=O)Nc1ccccc1OC 2.96%
COc1cc(/C=C/C(=O)OCC(=O)Nc2ccc(C)c(S(=O)(=O)N3CCCCC3)c2)ccc1O 13.2%
C=CCn1c(C(C)C)nc2ccccc21 4.59%
O=C1CN(C(=O)COC(=O)CCc2ccccc2O)c2ccccc2N1 1.54%
N#CC1(N2CCN(C(=O)c3ccccc3)CC2)CCCCC1 8.68%
Clc1ccc(N2CCN(c3ncnc4c3oc3ccccc34)CC2)cc1 -2.02%
CCC(=O)Nc1cccc(C(=O)OCc2cccc([N+](=O)[O-])c2)c1 5.63%
Cc1cc(C(=O)Nc2c(C)n(C)n(-c3ccccc3)c2=O)on1 11.2%
O=C(c1ccc(F)cc1F)N1CCN(S(=O)(=O)c2ccc3c(c2)OCCO3)CC1 7.11%
COc1cc2cnc(CCO[C@H]3CCCCO3)cc2cc1OC 7.49%
COc1ccc(NC(=O)Cc2ccsc2)cc1S(=O)(=O)N1CCOCC1 -4.48%
Cc1ccc(-c2onc3ccc(C4OCCO4)cc23)cc1 12.2%
CSc1ccccc1NC(=O)NCCCl -4.18%
CCCN1CCN(CCCNC(=O)C(CC)n2nc(C)n3c(cc4occc43)c2=O)CC1 (stereo not drawn) 10.2%
O=C(CCl)Nc1sccc1C(=O)c1ccccc1 11.5%
CCOc1ccc(C2Nc3ccc4ccccc4c3-c3c2c(=O)oc2ccccc32)cc1 (stereo not drawn) 5.67%
CC(=O)CCc1c(C)nc2ccc(C(=O)O)cc2c1Cl -3.43%
Cc1nc2ccc(C(=O)O)cc2nc1C 8.31%
Cc1cc(C)nc(NC2=NCCN2C(=O)NC2CCCCC2)n1 1.52%
Nc1ncnc2c1ncn2[C@@H]1O[C@H](CNCc2ccccc2OCc2ccc(Cl)cc2Cl)[C@@H](O)[C@H]1O 6.96%
COc1ccccc1/C=N/NC(=O)c1ccc(NC(=O)c2ccccc2Br)cc1 1.59%
Cc1ccc(NC(=O)NC(=O)CSc2n[nH]c(N)n2)c(C)c1 -33.7%
Cc1oc(-c2nc3ccccc3n2C)cc1C(=O)c1ccccc1 -4.53%
O=C(O)c1ccc(NCc2ccc3c(c2)OCO3)cc1 7.49%
O=C(O)c1cc(NCc2ccc3c(c2)OCO3)ccc1N1CCOCC1 12.2%
O=C(CN1CCN(Cc2ccc3c(c2)OCO3)CC1)Nc1ccc(N2CCOCC2)cc1 -4.89%
CC(=O)N1CCN(c2ccc(NC(=O)c3ccc4c(c3)OCO4)cc2)CC1 9.85%
O=C(NCc1ccc2c(c1)OCO2)C(=O)NCC1OCCN1S(=O)(=O)c1ccccc1 (stereo not drawn) 4.4%
Cc1cccc(OCC(=O)N2CCCc3ccccc32)c1 -0.63%
COc1ccc(CN(C)CCCn2cnc(C(=O)Nc3ccc(C)c(C)c3)n2)cc1OC 8.28%
CN1CCN(Cc2cccc(Oc3ccccc3)c2)CC1 4.23%
COc1ccccc1CN1CCN(C(=O)c2ccco2)CC1 -1.8%
CCN1CCN(Cc2cccc(Oc3ccccc3)c2)CC1 22.4%
COc1cc(CN2CCN(Cc3ccccc3C(F)(F)F)CC2)cc(OC)c1OC 5.51%
O=C(c1ccco1)N1CCN(Cc2cccc3ccccc23)CC1 15.8%
COc1cccc(CN2CCN(c3ncccn3)CC2)c1OC 2.75%
Cc1cc(Br)ccc1NC(=O)CCSc1ccccc1 2.79%
Cc1ccc(NC(=O)c2cc(N(C)C)ccc2[P+](=O)O)cc1 4.54%
Cc1ccc(C(=O)O)cc1N1CCCC1=O -7.73%
CCC(Sc1nc2n[nH]c(C)c2c(=N)n1-c1ccc(C)c(Cl)c1)C(=O)N1CCOCC1 (stereo not drawn) 8.01%
Oc1ccccc1CN1CCCC(N2CCc3ccccc3C2)C1 (stereo not drawn) 12.1%
c1ccc2c(c1)CCN(C1CCCCC1)C2 26.9%
COCCN(CCOC)C(=O)COC(=O)c1ccc(Cl)c(S(=O)(=O)N(C)c2ccccc2)c1 3.9%
CC1=C(SCc2ccccc2)C(=O)c2ccccc2C1=O -10.4%
O=S1(=O)N=C(SCCO)c2ccccc21 4.31%
Cc1ccc(OCCNC(=O)C(C)SCC(=O)Nc2ccc(F)cc2)cc1 (stereo not drawn) 1.75%
O=C(O)c1ccc2c(c1)C(=O)N(c1ccc(Nc3ccccc3)cc1)C2=O 9.3%
O=C1C=CC(=O)N1c1ccc(O)cc1 15.3%
O=C(c1ccc(Cl)c(Cl)c1)c1cc(-c2ccccn2)c(N2CCOCC2)s1 6.1%
COc1ccc(N2CCN(C(=O)c3cc(C4CC4)nn3-c3ccccc3)CC2)cc1 27.4%
CC(=O)c1ccc(N2CCN(C(=O)c3ccc(C(=O)c4ccccc4)cc3)CC2)cc1 -1.4%
Cc1ccc(-c2cc(C(=O)N3CCN(c4ccccc4O)CC3)c3ccccc3n2)cc1 2.39%
O=C(c1ccccc1)N1CCN(c2ccccc2)CC1 5.43%
COc1ccc(-c2cc(C(=O)N3CCN(c4ccccc4)CC3)c3ccccc3n2)cc1 -2.68%
O=C(c1ccc(Cl)c(S(=O)(=O)N2CCCCC2)c1)N1CCN(c2ccccc2)CC1 11.4%
O=C(c1cc(C2CC2)nn1-c1ccccc1)N1CCN(c2ccccc2O)CC1 5.58%
O=C(c1ccc(Cl)c(S(=O)(=O)N2CCCC2)c1)N1CCN(c2ccc(F)cc2)CC1 6.75%
